RORg inh – blocks mouse ROR gamma transcriptional activity; Drosophila S2 Gal4-RORgamma UAS-luciferase reporter, 20 h; Potency, µM (titrated, usually from 53.6 µM), for the others: top-dose activity change, negative = inhibition, most hits filed as inhibitors; AID 2551; P51450; hit rate 5.4% among 310,000; also: potency is read from the fitted curve at half-maximal effect; % is scaled to controls: 0 for no effect and ±100 for the full control effect; nearly all actives have a fitted effect of over 60% in size
Target sequence (P51450 whole entry, looked up, the tested form may be a part): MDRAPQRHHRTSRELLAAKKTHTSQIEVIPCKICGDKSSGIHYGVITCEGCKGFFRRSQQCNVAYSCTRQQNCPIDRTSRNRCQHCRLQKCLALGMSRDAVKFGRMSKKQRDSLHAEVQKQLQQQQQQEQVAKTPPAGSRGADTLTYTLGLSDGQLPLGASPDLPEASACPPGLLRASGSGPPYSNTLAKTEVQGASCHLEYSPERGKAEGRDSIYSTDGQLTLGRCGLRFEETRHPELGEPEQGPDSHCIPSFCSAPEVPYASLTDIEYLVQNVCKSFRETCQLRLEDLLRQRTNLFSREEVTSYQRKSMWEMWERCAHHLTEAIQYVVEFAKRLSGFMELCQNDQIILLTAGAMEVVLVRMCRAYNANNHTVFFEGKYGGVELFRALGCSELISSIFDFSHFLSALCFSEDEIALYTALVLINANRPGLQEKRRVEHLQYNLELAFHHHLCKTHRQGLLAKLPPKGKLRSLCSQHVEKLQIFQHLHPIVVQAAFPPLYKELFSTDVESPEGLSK
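Schneider cells (Drosophila), stable Gal4 DBD–ROR gamma + UAS-luc; 1 hr cmpd preincubation; Cu2+ induction 700 uM final; 20 hr ambient; luminescence.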
p53 reactivator – restores transcriptional activity of mutant p53 | H1299 p53-A138V BP100-luciferase reporter, luminescence, 24 h | Potency, µM (top dose mostly 92.2 µM), without a hit: at the top dose activity change, positive = activation, most hits filed as activators | hit rate 0.063% among 320,000 | AID 504706; also: potency is read from the fitted curve at half-maximal effect; % of control where 0% means no effect; nearly all actives have a fitted effect of over 45% in size
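H1299 (p53-null), stable ts p53-A138V + BP100-Luc; 1000 cells/well, Opti-MEM/10% FBS; cpd 4 pt, 1:5; 24 h, 37 deg C, 5% CO2; detection reagent 10 min RT; luminescence.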
VP16 counter – counter-screen for ROR gamma inhibitors: Gal4-VP16 reporter | Drosophila S2 Gal4-VP16 UAS-luciferase, luminescence, 20 h | Potency, µM (series often up to 53.6 µM), for the others: at the highest dose activity, negative = inhibition, usual class: inhibitors | hit rate 3.5% among 310,000;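 also: Gal4-VP16 expression switched on by copper sulfate through the metallothionein promoter; potency is read from the fitted curve at half-maximal effect; % is scaled to controls: 0 for no effect and ±100 for the full control effect; nearly all actives have a fitted effect of over 50% in size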
Giardia kill – kills Giardia lamblia. activity change, % at 7.66 µM, hits read low. AID 540267. Giardia lamblia trophozoite viability. hit rate 0.15% among 340,000; in the data active = activity change below about -80%; inconclusive = between about -30% and that limit;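 also: parasites exposed to compound for two days anaerobically before the ATP read; % is scaled to controls: 0 for no effect and ±100 for the full control effect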
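Giardia trophozoites, 100 cells per well, were exposed to compounds for 48 hrs at 37 deg C under anaerobic conditions; viability was then read as ATP content by bioluminescence after 15-30 min at room temperature.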
BRCA1 expr up – BRCA1 expression activation. MCF7-BRCA1-FFLuc reporter, luminescence, 48 h; response scale: scaled: vehicle 0%, 10 µM genistein 100%. Potency, µM (doses to about 46.1 µM), inactives show at the top dose activation, actives largely listed as activators. hit rate 1.1% among 380,000; also: potency is read from the fitted curve at half-maximal effect; nearly all actives have a fitted effect of over 80% in size
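MCF7-BRCA1-FFLuc, 2000 cells/well; 2 h attach, 37 °C/5% CO2; compound 48 h; luciferase substrate 15 min; luminescence end-point. Norm. to genistein 10 microM max activation and DMSO; concentration-response curves fitted.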
ELG1 repair inh – ELG1-dependent DNA repair inhibition; HEK293T ELG1-luciferase reporter, luminescence, 16 h; DNA damage induced by 5-fluorouridine; Potency, µM (top dose mostly 46.1 µM), for inactives: top-dose activity change, negative = inhibition, usual class: inhibitors; hit rate 2.3% among 330,000; AID 504467; also: potency is read from the fitted curve at half-maximal effect; % is scaled to controls: 0 for no effect and ±100 for the full control effect; nearly all actives have a fitted effect of over 55% in size
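Cells (2,000 per well) received 5-fluorouridine plus test compound or DMSO and were incubated 16 hr at 37 °C, 5% CO2. Luciferase activity was read by luminescence 30 min after ONE-Glo addition; signal suppression marked inhibition of damage-induced ELG1 function.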
Active calls of the source: *; [ ] = dose if it differs, or a comment. An excerpt weighted towards active compounds, which were near 7.6% of everything screened. Unless noted, calls follow the shape of the dose curve; as a rule, active = well fitted curve in the direction sought with a large enough effect; inconclusive = small, poorly fitted or top-dose-only effect, or another doubt; inactive = no such curve, though single readings can be large; an effect the other way counts as inactive or inconclusive.

`CCN(CC(=O)NCc1ccc(F)cc1)C(=O)C(C)Oc1cccc(Cl)c1` (stereo not given) gave p53 reactivator -6.8%, Giardia kill 30.3, BRCA1 expr up -6.4% and ELG1 repair inh -18.0%.
Screening CCOC(=O)c1c(NC(=O)CNC2CCCCC2)sc(C)c1C returned RORg inh 1.41µM*, p53 reactivator 2.9%, VP16 counter -12.4%, Giardia kill -8.6, BRCA1 expr up -19.6% and ELG1 repair inh inconclusive.
Screening O=C(N/N=C/C1CC=CCC1)c1ccc(O)cc1O (stereo not given) returned RORg inh 1.12µM*, p53 reactivator 13.4%, VP16 counter 2.82µM*, Giardia kill -11.0, BRCA1 expr up -2.4% and ELG1 repair inh 22.5%.
NC(=O)c1ccc(N=Cc2c(O)ccc3ccccc23)cc1 was read as Giardia kill -14.4 and BRCA1 expr up -33.1%.
For NCCCn1c(C(=O)c2ccc(Cl)cc2)c2ccc([N+](=O)[O-])cc2[n+]1[O-] the results were p53 reactivator 26.6%, Giardia kill inconclusive, BRCA1 expr up -75.2% and ELG1 repair inh -11.7%.
O=C(Oc1ccc(Br)cc1)c1cccc(S(=O)(=O)N2CCOCC2)c1 was read as RORg inh 23.6%, p53 reactivator 1.7%, VP16 counter -4.8%, Giardia kill -7.6, BRCA1 expr up -4.2% and ELG1 repair inh 0.7%.
Screening CCN(CC)S(=O)(=O)c1cccc(N=Nc2sc(N)nc2C)c1 returned RORg inh -12.1%, p53 reactivator -3.2%, VP16 counter -4.1%, Giardia kill -1.3, BRCA1 expr up -28.3% and ELG1 repair inh 12.1%.
For O=C(CCCN1C(=O)c2cccc3cccc(c23)C1=O)N1CCN(c2ccccc2)CC1 the results were RORg inh 12.0%, p53 reactivator -4.1%, VP16 counter -10.6%, Giardia kill -15.9, BRCA1 expr up 1.5% and ELG1 repair inh inconclusive.
O=C(Nc1ccc(S(=O)(=O)N2CCOCC2)cc1)c1cc(-c2cc(Cl)ccc2O)n[nH]1 was read as RORg inh -17.1%, p53 reactivator 0.0%, VP16 counter -21.5%, Giardia kill 3.9, BRCA1 expr up -81.0% and ELG1 repair inh 23.1µM*.
Screening COc1ccc(-c2n[nH]c(=S)n2/N=C/C=C/c2ccccc2OC)cc1 returned RORg inh 7.08µM*, p53 reactivator -10.7%, VP16 counter inconclusive, Giardia kill -6.1, BRCA1 expr up -67.1% and ELG1 repair inh -16.5%.
Screening Clc1cc(Cl)c2nc(N3CCOCC3)sc2c1 returned RORg inh inconclusive, p53 reactivator inconclusive, VP16 counter -2.4%, Giardia kill 4.6, BRCA1 expr up 11.2µM* and ELG1 repair inh inconclusive.
`Cc1ccc(OCc2n[nH]c(=S)n2C2CCCCC2)cc1` gave RORg inh 1.41µM*, p53 reactivator 1.0%, VP16 counter 3.55µM*, Giardia kill 5.2, BRCA1 expr up -10.6% and ELG1 repair inh -1.8%.
Screening Cc1ccc(-n2ncc3c(NCc4ccccn4)ncnc32)c(C)c1 returned RORg inh -43.0%, p53 reactivator -2.0%, VP16 counter -3.5%, Giardia kill 4.2, BRCA1 expr up 3.9% and ELG1 repair inh -16.2%.
CCOC(=O)c1c(C)[nH]c(C)c1S(=O)(=O)N(C)CC(=O)Nc1ccc(CC)cc1 was read as BRCA1 expr up -10.1%.
Screening Cc1ccc(-c2nnc(NCc3nc4ccccc4[nH]3)c3ccccc23)cc1S(=O)(=O)N1CCCCC1 returned RORg inh -5.8%, p53 reactivator -19.3%, VP16 counter 0.9%, Giardia kill 0.0, BRCA1 expr up -41.5% and ELG1 repair inh 8.2µM*.
`COc1cccc(C2C(C(=O)Nc3ccc(C)cc3C)=C(C)Nc3ncnn32)c1OC` (stereo not given) gave RORg inh inconclusive, p53 reactivator -2.7%, VP16 counter -5.4%, Giardia kill -23.0, BRCA1 expr up -6.4% and ELG1 repair inh -3.4%.
For COc1ccc(-c2ccc(OC)cc2)cc1 the results were RORg inh -10.5%, p53 reactivator inconclusive, VP16 counter -9.6%, Giardia kill -23.0, BRCA1 expr up 0.0% and ELG1 repair inh inconclusive.
Screening COc1cc(OC)cc(-c2c(-c3ccc(F)cc3)c3cc(-c4ccc5[nH]ccc5c4)ccc3n2C)c1 returned p53 reactivator 7.2%, Giardia kill -8.0, BRCA1 expr up -0.6% and ELG1 repair inh 2.2%.
`FC(F)(F)c1nc(-c2cccs2)ncc1-c1nnnn1-c1ccc(Cl)cc1` gave RORg inh -21.4%, p53 reactivator 3.2%, VP16 counter -5.5%, Giardia kill -0.6, BRCA1 expr up -93.3% and ELG1 repair inh 20.6µM*.
O=C(NNC(=S)NC(=O)c1ccccc1[N+](=O)[O-])c1ccccc1 was read as RORg inh 15.1%, p53 reactivator 2.9%, VP16 counter 7.2%, Giardia kill 12.3, BRCA1 expr up -23.9% and ELG1 repair inh -4.0%.
`O=c1c(-c2nc3ccccc3o2)c2oc3ccccc3n2c2ccccc12` gave RORg inh -7.6%, p53 reactivator 5.4%, VP16 counter 0.5% and ELG1 repair inh 5.17µM*.
`O=C(N/N=C/c1cccs1)c1cc(-c2cccc3ccccc23)n[nH]1` gave RORg inh 5.01µM*, p53 reactivator inconclusive, VP16 counter 5.01µM*, Giardia kill 11.4, BRCA1 expr up inconclusive and ELG1 repair inh -1.5%.
For Cc1ccc(CN(C)C(=O)CN2C(=O)NC3(CCCc4ccccc43)C2=O)c(C)c1 (stereo not given) the results were p53 reactivator 1.6%, Giardia kill -3.0, BRCA1 expr up -4.3% and ELG1 repair inh -17.1%.
C=CCN(C(=O)c1csnn1)C(C(=O)NCc1ccccc1)c1c(F)cccc1Cl (stereo not given) was read as RORg inh 0.8%, p53 reactivator -2.1%, VP16 counter 2.3%, Giardia kill -6.4, BRCA1 expr up 10.5% and ELG1 repair inh -5.2%.
Screening O=C1NN(c2ccc(F)cc2)C(=O)/C1=C\c1cnn(-c2ccccc2)c1 returned RORg inh 6.6%, p53 reactivator 0.7%, VP16 counter 0.4% and ELG1 repair inh 1.2%.
For COc1ccc(-c2csc3nc(C)nc(N4CCN(C(C)=O)CC4)c23)cc1OC the results were RORg inh -8.9%, p53 reactivator -0.1%, VP16 counter -7.1%, Giardia kill -22.0, BRCA1 expr up -11.7% and ELG1 repair inh 5.0%.

Screening results deposited in PubChem BioAssay by National Center for Advancing Translational Sciences (NCATS).
